# Source: PubChem (National Center for Advancing Translational Sciences (NCATS))
# IL1B secr inh: blocks inflammasome-driven IL-1 beta release; THP-1 LPS/ATP IL-1B secretion, AlphaLISA, 16 h; hits give low values; activity change, % at 57.5 µM; 360,000 compounds, 4.7% hits; in the data active = activity change below about -50%; inconclusive = mostly about -30% to -49%
#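 Secreted IL-1B measured by AlphaLISA bead assay after 16 h compound exposure of THP-1 cells; compounds (final up to 57.5 uM) added 1 h before LPS (250 ng/mL) and ATP (1.25 mM) stimulation; lower signal means less secretion.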
# VP16 counter: counter-screen for ROR gamma inhibitors: Gal4-VP16 reporter; AID 2546; 310,000 compounds, 3.5% hits; Potency, µM (doses to about 53.6 µM), inactives show top-dose activity, negative = inhibition, usual class: inhibitors; Drosophila S2 Gal4-VP16 UAS-luciferase, luminescence, 20 h;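 note: Gal4-VP16 expression switched on by copper sulfate through the metallothionein promoter; potency is the fitted concentration of half-maximal effect; nearly all actives have a fitted effect of over 50% in size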
# RORgamma inh: ROR gamma (mouse) transcription inhibition; P51450; Drosophila S2 Gal4-RORgamma UAS-luciferase reporter, 20 h; Potency, µM (highest dose often 53.6 µM), for inactives: at the highest dose activity change, negative = inhibition, usual class: inhibitors; 310,000 compounds, 5.4% hits; note: potency is the fitted concentration of half-maximal effect; nearly all actives have a fitted effect of over 60% in size
# Target sequence (P51450 whole entry, looked up, the tested form may be a part): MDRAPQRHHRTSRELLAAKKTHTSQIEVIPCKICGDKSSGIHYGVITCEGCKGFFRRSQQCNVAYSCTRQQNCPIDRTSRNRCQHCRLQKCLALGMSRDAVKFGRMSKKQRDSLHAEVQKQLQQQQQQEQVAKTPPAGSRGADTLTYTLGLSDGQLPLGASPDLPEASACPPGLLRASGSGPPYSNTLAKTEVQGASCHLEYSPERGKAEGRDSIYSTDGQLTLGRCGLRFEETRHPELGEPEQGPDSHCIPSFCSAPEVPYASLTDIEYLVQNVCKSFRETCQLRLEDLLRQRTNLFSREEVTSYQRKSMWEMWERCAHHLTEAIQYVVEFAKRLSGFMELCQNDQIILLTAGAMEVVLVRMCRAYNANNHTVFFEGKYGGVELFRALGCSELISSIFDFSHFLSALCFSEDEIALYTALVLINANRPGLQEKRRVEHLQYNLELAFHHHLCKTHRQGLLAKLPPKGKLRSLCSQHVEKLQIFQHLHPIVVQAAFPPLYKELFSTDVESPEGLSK
#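 Stable Schneider cell line, Gal4 DNA-binding domain fused to ROR gamma, UAS-luciferase. Cmpd 1 hr RT → CuSO4 700 uM final → 20 hr RT → luciferase reagent 10 min → luminescence.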
# LDHA inh: LDHA (human) enzyme inhibition; P00338; purified LDHA, NADH/diaphorase-resazurin fluorescence; hits give low values; activity change, % (values are at about 110 or 230 µM); 480,000 compounds, 0.15% hits; in the data active = activity change below about -30%; inconclusive = mostly about -25% to -30%;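 note: plate controls were DMSO wells for no effect and wells without enzyme for full effect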
#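 LDH5 2 nM; NADH 0.06 mM, pyruvate 0.2 mM; 200 mM Tris pH 7.4, EDTA, Tween-20; 5 min RT. Detection: diaphorase 0.133 mg/mL + resazurin 37 µM, fluorescence ex540/em590 at 0 and 20 min; normalized to enzyme-free and DMSO wells.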
# DT40 TDP1 no CPT: qHTS for Inhibitors of human tyrosyl-DNA phosphodiesterase 1 (TDP1): qHTS in cells in absence of CPT; DT40 Tdp1-/- hTDP1 cells, no CPT, ATP luminescence, 48 h; Potency, µM (top dose mostly 46.2 µM), without a hit: at the highest dose activity change, negative = growth inhibition, actives largely listed as inhibitors; 420,000 compounds, 15% hits; note: potency is the fitted concentration of half-maximal effect; nearly all actives have a fitted effect of over 55% in size
#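 Chicken DT40 Tdp1-/- cells stably complemented with human TDP1 were seeded at 400 cells/well with DMSO in place of 20 nM camptothecin. After compound pinning, cells grew at least 48 hr at 37 °C; viability read by CellTiter-Glo luminescence.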
# DT40 TDP1 CPT: growth inhibition of DT40 Tdp1-/-;hTDP1 cells with camptothecin (screen for TDP1 inhibitors); chicken DT40 Tdp1-/-;hTDP1 cells + 20 nM CPT, ATP luminescence, 48 h; Potency, µM (top dose mostly 46.2 µM), without a hit: at the highest dose activity change, negative = growth inhibition, most hits filed as inhibitors; 420,000 compounds, 12% hits; note: potency is the fitted concentration of half-maximal effect; nearly all actives have a fitted effect of over 55% in size
#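 Chicken DT40 Tdp1-/- cells stably complemented with human TDP1 were seeded at 400 cells/well in medium containing 20 nM camptothecin, exposed to pin-transferred compounds, and grown at 37 °C for at least 48 hr. Viability was read as ATP luminescence.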
# * marks the source's active call; other numbers are inactive results; u = inconclusive; x = no result given; [ ] = remark or other dose. The list is not random: actives were taken first. Their share in the collection is about 18%. Unless noted, calls come from the whole dose curve; as a rule, active = well fitted curve in the direction sought with a large enough effect; inconclusive = small, poorly fitted or top-dose-only effect, or another doubt; inactive = no such curve, though single readings can be large; an effect the other way counts as inactive or inconclusive. Unless noted, % is set by controls: 0 for no effect and ±100 for the full control effect.
SMILES,IL1B secr inh,VP16 counter,RORgamma inh,LDHA inh,DT40 TDP1 no CPT,DT40 TDP1 CPT
N#Cc1ccc(COC(=O)CSC(=S)N2CCOCC2)cc1,x,x,x,3,x,x
CC1CCc2ccc(F)cc2N1S(=O)(=O)c1cccs1 (stereo unspecified),2,u,-11%,5,u,u
CC(Sc1ncnc2nc[nH]c12)C(=O)NCCc1ccc(Cl)cc1Cl (stereo unspecified),x,x,x,0,x,x
COC(=O)c1ccccc1NC(=O)c1noc2c1CC(C(C)(C)C)CC2 (stereo unspecified),6,3%,15%,-5,21µM*,u
Cc1ccc(C(=O)N2CCN(c3ncnc4c(C)csc34)CC2)cc1,u,-18%,u,-3,16µM*,u
C=CCn1c(=O)c2ccc(C(=O)NCc3ccccc3)cc2n(Cc2cccc(Cl)c2)c1=O,-13,u,-41%,0,13µM*,u
CCOC(=O)N1CCN(C(=O)c2cc3occc3n2Cc2ccccc2)CC1,x,x,x,10,x,x
O=C(Nc1ccccc1NC(=O)NC1CCCCC1)NC1CCCCC1,-69*,x,-2%[0.365 µM],-4,u,u
CCN1CCCC1CNC(=O)c1cc2ccccc2oc1=O (stereo unspecified),x,x,x,-2,x,x
COc1ccccc1NC(=S)NNC(=O)c1nn(C)cc1Cl,0,u,10µM*,-9,5%,2%
COCCn1c(SCc2csc(-c3ccccc3)n2)nc2ccccc21,u,2%,u,5,18µM*,16µM*
CCc1sc(C(=O)N2CCN(C(=O)c3ccccc3)CC2)cc1C,u,x,x,-17,-12%,-23%
NC(=O)c1cc(C(=O)O)c[nH]1,x,x,x,3,x,x
CCOC(=O)C1(Cc2ccccc2)CCCN(Cc2ccccn2)C1 (stereo unspecified),14,-12%,13µM*,1,u,u
Cc1ccccc1-c1cc2nc(-c3ccc([N+](=O)[O-])cc3)cc(=O)n2[nH]1,17,-14%,-24%,-4,-15%,-22%
CN(c1ccccc1)S(=O)(=O)c1ccc(Cl)c(C(=O)NC2=NCCS2)c1,-15,7%,-29%,-13,u,u
Cc1ccc2[nH]c(=O)c(C3C(C#N)=C(N)Oc4c3ccc3cccnc43)cc2c1 (stereo unspecified),u,-1%,-6%,9,21µM*,21µM*
CCOC(=O)N1CCc2c(sc3c2c(=O)n(CCc2ccccc2)c(=O)n3Cc2ccc(C)cc2C)C1,x,x,x,-3,23µM*,u
CC(=O)Nc1ccccc1OCC(=O)NC(C)C(C)C (stereo unspecified),x,x,x,0,x,x
CC1=CC(C)(C)N=C(Nc2ccc(C)cc2)S1,-65*,-2%,u,1,u,u
CCOC1=C2CN(S(=O)(=O)c3ccc(C)cc3)C(c3cccc(Cl)c3)CC2NC(c2ccccc2)C1 (stereo unspecified),-15,x,x,-1,u,18µM*
CCCCCN1C=CC(=C2C(=O)c3ccccc3C2=O)C=C1,-18,1.3µM*,1.1µM*,-8,u,13µM*
Cc1ccc(S(=O)(=O)N(C)C)cc1NC(=O)c1cc(C(C)(C)C)nn1Cc1ccccc1,-11,6%,58%,1,u,23µM*
COc1ccc(-c2csc(NC(=O)CCNC(=O)c3ccco3)n2)cc1OC,-18,x,x,-4,16µM*,u
O=C(Nc1nccs1)C1CCN(S(=O)(=O)c2c(Cl)cccc2Cl)CC1,-10,9%,8.9µM*,-7,u,-26%
SMILES,IL1B secr inh,VP16 counter,RORgamma inh,LDHA inh,DT40 TDP1 no CPT,DT40 TDP1 CPT
CCOC(=O)C1=C(C)c2ccccc2OC1(CC)C(=O)OCC (stereo unspecified),6,2%,4%,8,u,u
COc1ccc(N2CCN(C(=O)c3ccc(CS(=O)(=O)c4ccccc4C)o3)CC2)cc1,19,8%,42%,-3,u,u
FC(F)(F)c1cc(-c2ccccc2)nc2ncnn12,-4,-7%,33%,-18,-3%,-23%
O=C(NC(=S)Nc1nc(-c2ccc(Br)cc2)cs1)c1cccnc1,4,u,1.1µM*,-10,-15%,-16%
CN(Cc1ccc(Cl)c(Cl)c1)C(=O)c1cccc(S(=O)(=O)N2CCN(Cc3ccccc3)CC2)c1,u,x,x,1,21µM*,21µM*
Cc1ccc2nc(-c3cccc(N)c3)oc2c1,-7,4%,9%,-4,-16%,1%
Cc1ccc(CNC(=O)CCc2c[nH]c3ccccc23)s1,x,x,x,2,x,x
CCCCNc1c(-c2ccc(-c3cccc(Cl)c3)cc2)nc2ccc(Cl)cn12,-7,x,x,-11,u,u
COc1ccc(N2C(=O)[C@H]3CCC=C[C@H]3[C@@H]2c2ccccc2Br)cc1,9,32µM*,18µM*,0,u,u
CC(C)c1ccc(C2(C)NC(=O)N(C(C)C(=O)Nc3ccc(N4CCOCC4)cc3)C2=O)cc1 (stereo unspecified),7,x,x,5,26µM*,15µM*
CC(C)CN=C(NS(=O)(=O)c1ccccc1)C(Cl)(Cl)Cl,-12,u,u,-3,5.8µM*,4.6µM*
O=C(N/N=C/c1ccccc1)c1ccc(-c2ccccc2)cc1,28,4%,11%,-7,5%,7%
COC(=O)CNC(=O)C12CC3CC(CC(C3)C1)C2,x,x,x,-8,x,x
Cc1cccc2cc(CN(Cc3cccnc3)C(=S)NCCCN(C)C)c(=O)[nH]c12,-7,10%,1%,-6,u,13µM*
COc1ccccc1NC(=S)NCC1CCCCC1,0,13µM*,4.5µM*,0,u,u
Cc1ccc2c(c1)[C@H]1[C@H](CO2)[C@H](c2ccccc2)[C@]2(C)C(=O)Nc3ccc(F)cc3C(=O)N12,-61*,x,x,1,21µM*,21µM*
CCOc1ccc(C(F)(F)F)cc1N,x,x,x,4,x,x
COc1c(Cl)cccc1-c1cn2ccccc2n1,15,u,11µM*,-4,u,-6%
CSc1ccc(C(C)NC(=O)C2CC=CCC2)cc1 (stereo unspecified),x,x,x,7,x,x
CCOC(=O)c1ccc(Oc2cc(C)nc(SC)n2)cc1,25,-11%,-34%,-10,9.2µM*,8.2µM*
CCc1nc2c(OCc3ccccc3C(=O)OC)cccn2c1N(C)C(=O)c1cccc(OC)c1,-3,x,x,5,23µM*,13µM*
CCn1c(SCC(=O)Nc2cc(C)on2)nc2sc(C)c(C)c2c1=O,x,-4%,4%,x,x,x
